The nature of experiment [1]: ATG_PPRE_CIS: Attagene CIS-FACTORIAL HepG2 Assay for human Peroxisome Proliferator-activated Response Element (PPRE) (AID 2282958). Conditions: HepG2 PPRE cis-element reporter, Attagene transcription factor profiling; actives raise or lower the signal. The method in brief: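 HepG2 cells are transiently transfected with multiplexed cis-promoter reporter units to report endogenous PPAR activity. After 24 h dosing, reporter mRNA is read by RT-PCR and capillary electrophoresis. Fitting is bidirectional against DMSO.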

Experiment [2] can be described thus: ATG_RORE_CIS: Attagene CIS-FACTORIAL HepG2 Assay for human RAR-related Orphan Receptor Element (RORE) (AID 2282959). Conditions: HepG2 Attagene cis-factorial RORE reporter, mRNA; actives raise or lower the signal. The method in brief: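 HepG2 cells carrying transiently transfected cis-regulated reporter units; RORE-driven reporter mRNA quantified 24 h post-dosing by RT-PCR, 6-FAM primer extension, HpaI digestion and capillary electrophoresis. Bidirectional fit versus DMSO.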

A short description of experiment [3]: ATG_Sox_CIS: Attagene CIS-FACTORIAL HepG2 Assay for human SRY-box transcription factor (SOX) (AID 2282960). Conditions: HepG2 Attagene cis-factorial SOX reporter, mRNA; actives raise or lower the signal. The method in brief:
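HepG2 cells transiently transfected with multiple cis-regulated reporter units, then dosed for 24 h. Reporter mRNA quantified by RT-PCR, fluorescent labelling, HpaI digestion and capillary electrophoresis; bidirectional fit versus DMSO.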

The target in experiment [4] is Transcription factor Sp1 (Homo sapiens) (UniProt P08047). The experiment in a line: ATG_Sp1_CIS: Attagene CIS-FACTORIAL HepG2 Assay for human Specificity Protein 1 (Sp1) (AID 2282961). Conditions: HepG2 Sp1 cis-reporter transcription, actives raise or lower the signal. The procedure, abridged:
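HepG2 cells transiently transfected with multiplexed cis-regulated reporter constructs, chemical exposure 24 h. Reporter mRNA quantified by RT-PCR with capillary electrophoresis; bidirectional fit relative to DMSO.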

Experiment [5] can be described thus: ATG_SREBP_CIS: Attagene CIS-FACTORIAL HepG2 Assay for human Sterol Regulatory Element Binding (SREBP) (AID 2282962). The conditions noted are these: HepG2 Attagene cis-factorial SREBP reporter, mRNA; actives raise or lower the signal. The method in brief: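 Endogenous factor activity is measured in HepG2 through multiplexed reporter units under cis-element control. Following a 24 h incubation, reporter transcripts are reverse-transcribed, PCR-amplified and sized by capillary electrophoresis; activity is fitted in both directions relative to DMSO.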

In experiment [6] the target is Signal transducer and activator of transcription 3 (Homo sapiens) (UniProt P40763). The experiment in a line: ATG_STAT3_CIS: Attagene CIS-FACTORIAL HepG2 Assay for human Signal Transducer and Activator of Transcription 3 (STAT3) (AID 2282963). Conditions: HepG2, Attagene cis-factorial STAT3 reporter transcription; actives raise or lower the signal. The method in brief: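 Readout: fluorescent reporter mRNA fragments resolved by capillary electrophoresis. Setup: HepG2 transfected with MRTUs reporting endogenous transcription-factor activity, dosed 24 h. Gain or loss of signal fitted bidirectionally against DMSO control.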

A short description of experiment [7]: ATG_TA_CIS: Attagene CIS-FACTORIAL HepG2 Assay for human TA Basal Promoter (AID 2282964). The conditions noted are these: HepG2 Attagene CIS-factorial TA basal promoter reporter; actives raise or lower the signal. The procedure, abridged:
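Transfected HepG2, 24 h compound exposure; RNA → RT-PCR → FAM primer extension → HpaI cut → CE fluorescence. Gain/loss-of-signal fitted against DMSO negative control. Background-control readout.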

The nature of experiment [8]: ATG_TCF_b_cat_CIS: Attagene CIS-FACTORIAL HepG2 Assay for human T-Cell-Factor with beta-catenin (TCF/b-cat) (AID 2282965). Conditions: HepG2 TCF/beta-catenin cis-reporter transcription, actives raise or lower the signal. The procedure, abridged: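 Cells of the HepG2 line carry transiently transfected reporter units whose promoters respond to endogenous factors. Twenty-four hours post-dosing, reporter mRNA induction is measured by fluorescent RT-PCR and capillary electrophoresis, with DMSO as baseline.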

Experiment [9] in a line: ATG_TAL_CIS: Attagene CIS-FACTORIAL HepG2 Assay for human TAL Basal Promoter (AID 2282966).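 Also: background control endpoint measuring basal TAL promoter reporter mRNA not a specific factor.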 The conditions noted are these: HepG2 Attagene cis-factorial TAL promoter reporter; actives raise or lower the signal. The procedure, abridged: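 After 24 hours of chemical exposure, transfected HepG2 cells yielded RNA that was converted to 6-FAM-labelled, HpaI-digested reporter fragments for capillary electrophoresis. Values derive from bidirectional fitting against DMSO controls.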

Activity calls are given as the source filed them. The calls were made as follows: active = hit-call score of the fitted dose curve at least 0.9, where 1 is the maximum; inactive = score below 0.9.

We go through 28 molecules from PubChem BioAssay (EPA / NIEHS).

Broadly, the AC50 is the midpoint of the concentration-response curve, whichever way the signal moves.

Signal transducer and activator of transcription 3 (Homo sapiens), sequence (P40763 whole entry, looked up, the tested form may be a part): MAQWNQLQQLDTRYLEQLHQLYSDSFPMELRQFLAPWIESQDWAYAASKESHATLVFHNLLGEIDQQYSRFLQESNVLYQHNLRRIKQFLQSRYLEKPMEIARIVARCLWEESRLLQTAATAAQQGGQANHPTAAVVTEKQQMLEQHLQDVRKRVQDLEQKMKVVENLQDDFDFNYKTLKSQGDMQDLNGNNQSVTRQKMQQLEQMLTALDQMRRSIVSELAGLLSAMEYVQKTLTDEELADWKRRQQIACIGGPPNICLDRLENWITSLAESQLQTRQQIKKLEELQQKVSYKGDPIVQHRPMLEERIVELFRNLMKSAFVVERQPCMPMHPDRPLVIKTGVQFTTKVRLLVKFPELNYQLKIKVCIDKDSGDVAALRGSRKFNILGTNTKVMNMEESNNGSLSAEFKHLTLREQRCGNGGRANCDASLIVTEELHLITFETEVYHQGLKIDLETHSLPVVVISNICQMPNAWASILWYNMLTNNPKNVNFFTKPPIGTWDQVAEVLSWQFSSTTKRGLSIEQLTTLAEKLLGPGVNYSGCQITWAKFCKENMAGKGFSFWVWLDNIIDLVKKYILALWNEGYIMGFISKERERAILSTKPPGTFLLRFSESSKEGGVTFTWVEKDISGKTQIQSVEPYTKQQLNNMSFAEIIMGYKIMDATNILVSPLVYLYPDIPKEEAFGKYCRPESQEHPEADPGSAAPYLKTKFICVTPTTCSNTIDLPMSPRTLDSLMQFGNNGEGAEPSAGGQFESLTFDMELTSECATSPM
Transcription factor Sp1 (Homo sapiens), sequence (P08047 whole entry, looked up): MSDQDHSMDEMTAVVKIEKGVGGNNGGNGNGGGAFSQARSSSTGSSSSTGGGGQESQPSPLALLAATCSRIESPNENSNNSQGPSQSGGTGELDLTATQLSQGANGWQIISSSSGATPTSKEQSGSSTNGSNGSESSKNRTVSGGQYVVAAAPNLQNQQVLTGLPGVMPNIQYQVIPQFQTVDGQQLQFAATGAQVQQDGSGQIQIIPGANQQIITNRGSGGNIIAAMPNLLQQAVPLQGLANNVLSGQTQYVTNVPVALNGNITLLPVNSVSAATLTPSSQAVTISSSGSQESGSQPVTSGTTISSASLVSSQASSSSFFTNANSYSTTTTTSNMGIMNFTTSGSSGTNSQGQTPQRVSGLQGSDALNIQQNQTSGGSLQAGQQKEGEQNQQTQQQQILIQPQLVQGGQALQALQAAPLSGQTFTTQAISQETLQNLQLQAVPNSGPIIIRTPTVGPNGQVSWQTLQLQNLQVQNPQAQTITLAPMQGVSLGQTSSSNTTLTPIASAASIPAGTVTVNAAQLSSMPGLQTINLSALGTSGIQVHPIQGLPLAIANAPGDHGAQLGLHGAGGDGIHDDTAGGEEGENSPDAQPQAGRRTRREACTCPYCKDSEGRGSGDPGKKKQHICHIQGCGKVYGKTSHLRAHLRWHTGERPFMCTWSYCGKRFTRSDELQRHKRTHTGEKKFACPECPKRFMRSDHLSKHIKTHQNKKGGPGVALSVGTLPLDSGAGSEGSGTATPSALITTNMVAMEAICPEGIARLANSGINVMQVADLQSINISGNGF

Turning to `OC[C@H]1O[C@@H](Oc2ccc(O)cc2)[C@H](O)[C@@H](O)[C@@H]1O`, the molecule was called inactive in [1], in experiment [2], in experiment [3], in experiment [4], in [5] and in experiment [6]. For the same molecule, the molecule was classed as inactive in [7], in experiment [8] and in [9].

On to `C#CC(C)(O)CC(C)C` (configuration not stated), for which the call in experiment [1], in experiment [2], in [3], in experiment [4], in [5] and in [6] was inactive. Further, the call in experiment [7], in [8] and in [9] was inactive.

For the molecule `COc1cccc(OC)c1O`, the outcome in experiment [1], in [2], in experiment [3], in experiment [4], in experiment [6] and in [7] was inactive. In addition, the result in experiment [8] was inactive.

Turning to `COCCc1ccc(OCC(O)CNC(C)C)cc1` (configuration not stated), the molecule was classed as inactive in experiment [1], in experiment [4], in experiment [5], in [6], in [7] and in [8]. Also, in experiment [9], the outcome was inactive.

On to `CCN(CCN)c1cccc(C)c1`, for which the molecule was called inactive in experiment [2], in experiment [3], in experiment [4], in experiment [5], in experiment [6] and in experiment [8]. For the same molecule, the outcome in [9] was inactive.

For `O=C1NC2NC(=O)NC2N1` (configuration not stated), the outcome in [1], in experiment [2], in experiment [4], in [6], in experiment [7] and in [8] was inactive. Besides, the outcome in experiment [9] was inactive.

Turning to `CC(C)(CO)[C@@H](O)C(=O)NCCC(=O)O`, the molecule was classed as inactive in experiment [1], in [3], in experiment [4], in experiment [5], in experiment [6] and in [7]. The result in [8] and in experiment [9] was inactive.

`BrCc1cccc(Oc2ccccc2)c1`: the result in [1], in [2], in [3], in experiment [4], in experiment [5] and in experiment [6] was inactive. Moreover, the molecule was called inactive in [7] and in [9]. The AC50 in experiment [8] is 100 µM (active).

Regarding `CS(=O)(=O)c1ccc(Cl)cc1`, the result in experiment [2], in experiment [3], in [4], in [5], in experiment [6] and in [7] was inactive. Also, the outcome in experiment [8] and in [9] was inactive.

Take `CC(C)=CCCC(C)CC(=O)O` (configuration not stated): the outcome in [1], in [2], in [3], in experiment [4], in [5] and in experiment [6] was inactive. Further, the outcome in experiment [7], in [8] and in experiment [9] was inactive.

As to `CC(=O)c1c(C)c([N+](=O)[O-])c(C(C)(C)C)c([N+](=O)[O-])c1C`, the outcome in experiment [1], in experiment [2], in [3], in experiment [4], in experiment [5] and in experiment [6] was inactive. Moreover, the call in [7], in experiment [8] and in experiment [9] was inactive.

As to `[O-]n1ccccc1=S.[O-]n1ccccc1=S.[Zn+2]`, the molecule was called inactive in experiment [1], in experiment [2], in [3], in experiment [4], in experiment [5] and in experiment [6]. In addition, the result in experiment [7], in experiment [8] and in experiment [9] was inactive.

With `CC(C)(C)CC(C)(C)c1ccc(OCCOCC[N+](C)(C)Cc2ccccc2)cc1`, the molecule was classed as inactive in [1], in [3], in experiment [4], in [6] and in experiment [9]. Also, the AC50 in [8] was 12 µM (active).

On to `COc1ccc(N)c([N+](=O)[O-])c1`, for which the outcome in experiment [1], in experiment [2], in [3], in [4], in [5] and in experiment [6] was inactive. The molecule was classed as inactive in experiment [7], in experiment [8] and in [9].

As for `CN(C)c1cccc(O)c1`, the molecule was classed as inactive in experiment [1], in [3], in experiment [4], in experiment [5], in [6] and in experiment [7]. For the same molecule, the result in experiment [8] and in experiment [9] was inactive.

On to `C=C(C#N)C(=O)OCC`, for which the call in experiment [1], in experiment [2], in experiment [3], in [4], in experiment [5] and in experiment [6] was inactive. For the same molecule, the result in [7] and in experiment [9] was inactive. Besides, the AC50 in experiment [8] is 100 µM (active).

For `CC(CN=Cc1ccccc1O)N=Cc1ccccc1O` (configuration not stated), the outcome in [1], in experiment [2], in [3], in [4], in [5] and in [6] was inactive. The call in experiment [7] and in [8] was inactive. Besides, the AC50 in experiment [9] was 25.9 µM (active).

Regarding `Cc1ccc(S(=O)(=O)Oc2ccc(N=Nc3ccc(-c4ccc(N=Nc5c(O)ccc6cc(S(=O)(=O)O)cc(S(=O)(=O)O)c56)c(C)c4)cc3C)cc2)cc1`, the molecule was called inactive in experiment [1], in experiment [3], in experiment [4], in experiment [5], in experiment [6] and in experiment [7]. The molecule was classed as inactive in experiment [8] and in experiment [9].

For `COC(=O)C=C(C)CCC=C(C)C`, the result in experiment [2], in experiment [3], in [4], in experiment [5], in [6] and in experiment [7] was inactive. The outcome in experiment [8] and in [9] was inactive.

Consider `O=c1c(O)c(-c2ccc(O)cc2)oc2cc(O)cc(O)c12`, for which the result in experiment [1], in [2], in experiment [3], in experiment [4], in [5] and in [6] was inactive. Further, the outcome in experiment [7], in experiment [8] and in experiment [9] was inactive.

Take `Cc1c(OCC(F)(F)F)ccnc1CS(=O)c1nc2ccccc2[nH]1` (configuration not stated): the molecule was called inactive in experiment [1], in experiment [3], in [4], in experiment [5], in [6] and in [9]. The AC50 in experiment [2] was 19.8 µM (active); in [7] it was 37.3 µM (active); in [8] it was 57.7 µM (active).

For the molecule `CCCCCCCCCCCCN1CCCCCC1=O`, the molecule was classed as inactive in experiment [1], in experiment [2], in [3], in [4], in experiment [6] and in experiment [7]. Also, the outcome in experiment [8] and in experiment [9] was inactive.

With `O=C1OC(=O)c2c(Cl)c(Cl)c(Cl)c(Cl)c21`, the AC50 in experiment [1] was 177 µM (active). In addition, the outcome in [3], in experiment [4], in [5], in experiment [6], in [7] and in experiment [8] was inactive. Also, the outcome in experiment [9] was inactive.

Consider `OCCCCC(O)CO` (configuration not stated), for which the call in experiment [2], in [3], in experiment [4], in experiment [5], in [6] and in [7] was inactive. The call in [8] and in experiment [9] was inactive.

Take `O=C1c2ccccc2C(=O)c2c(O)ccc(O)c21`: the outcome in experiment [2], in experiment [3], in experiment [4], in experiment [5], in experiment [6] and in [7] was inactive. The molecule was called inactive in experiment [8] and in experiment [9].

Consider `C1CCOC1`, for which the molecule was called inactive in experiment [1], in [3], in experiment [4], in experiment [5], in experiment [6] and in experiment [7]. Moreover, the molecule was called inactive in [8] and in experiment [9].

With `C1=CC2C3C=CC(C3)C2C1` (configuration not stated), the molecule was called inactive in [2], in experiment [3], in [4], in experiment [6], in [7] and in [8].

For `Oc1ccc2cc(SSc3ccc4cc(O)ccc4c3)ccc2c1`, the AC50 was 160 µM (active) in experiment [1], 75.2 µM (active) in [4], 8.33 µM (active) in experiment [5] and 26.6 µM (active) in experiment [7]. The result in [3], in experiment [6], in [8] and in experiment [9] was inactive.
